What is called viability is a read-out of living cells in per cent, often relative to untreated cells.

The record followed here is PubChem BioAssay (NCATS).

The structures appear in SMILES notation. Results filed as inconclusive are left out. Active and inactive are the calls of the source. Calls come from the whole dose curve; as a rule, active = well fitted curve in the direction sought with a large enough effect; inconclusive = small, poorly fitted or top-dose-only effect, or another doubt; inactive = no such curve, though single readings can be large; an effect the other way counts as inactive or inconclusive. Peptide text beside a SMILES is read from it. * marks the point of attachment. Cbz = O=C(OCc1ccccc1)*
Note: nearly all actives have a fitted effect of over 35% in size.
Potency is the fitted concentration of half-maximal effect.

One test can be described thus: Quantitative highthroughput screen to assess conditional lethalithy of NOMO1 cells grown in Human Plasma-Like Medium with dialyzed fetal bovine serum (HPLM+ds) (AID 1963878).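 For viability: 100% = DMSO wells and 0% = empty wells on each plate.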 The note with it: NOMO1 AML cells in HPLM+ds, CellTiter-Glo viability, 48 h; series mostly up to 45.8 µM; viability: at the top concentration. In outline: (§1)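 Each medium arm—HPLM with 10% dialyzed FBS, or RPMI1640 with 5 mM glucose and 10% untreated or dialyzed FBS—was screened against an 11-point, 3-fold compound titration for 48 h at 37 °C, with CellTiter-Glo luminescence as endpoint.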
A general note: In ATP-based viability assays light output follows the ATP content of the culture.
`N#Cc1c(N(CC(=O)O)CC(=O)O)sc(C(=O)O)c1CC(=O)O`: the “viability” value is 80.6% (inactive).
In the case of `CNC1CCC(N(Cc2cccc(-c3ccncc3)c2)C(=O)c2sc3ccccc3c2Cl)CC1` (stereo not drawn), the Potency was 1480 nM (active).
Regarding `CN(C)S(=O)(=O)c1ccc2c(c1)C(=Cc1cc3c([nH]1)CCCC3)C(=O)N2`, the “viability” value is 108% (inactive).
Same read-out and setting: under `O=C1N(c2ccccc2)c2ccccc2C1(Cc1ccncc1)Cc1ccncc1` stands 88.3% (inactive).
Same read-out and setting: then `OC(Cn1cncn1)(Cn1cncn1)c1ccc(F)cc1F`, with 102% (inactive).
In the case of `Cc1nc(N)ncc1-c1nc(N2CCOCC2)c2sc(C(C)(C)O)cc2n1`, the Potency is 37.2 nM (active).
Same read-out and setting: under `CCCCCCCCCCCCCC(=O)N[C@H](CO)[C@H](O)c1ccc([N+](=O)[O-])cc1` stands 1660 nM (active); under `CN1CCN(CCCN2c3ccccc3Sc3ccc(C(F)(F)F)cc32)CC1`, 2640 nM (active).
The same measure, in the same setting: then `O=C(Nc1cccc(Cl)c1)Nc1ncc(CCNc2ncnc3ccsc23)s1`, with 105 nM (active).
For the molecule `O=C(O)Cc1cccc(OCCCN(Cc2cccc(C(F)(F)F)c2Cl)CC(c2ccccc2)c2ccccc2)c1`, the “viability” value was 102% (inactive).
Same read-out and setting: then `COc1ccc(C2CNC(=O)C2)cc1OC1CCCC1` (stereo not drawn), with 99% (inactive).
Regarding `CC(C)c1cnn2c(NCc3ccccc3)cc(N[C@@H](CO)[C@H](O)CO)nc12`, the Potency was 662 nM (active).
On the same count and under the same terms, then `CC(C)C[C@@H](C=O)NC(=O)[C@H](CC(C)C)NC(=O)[C@H](CC(C)C)NC(=O)OCc1ccccc1` (Cbz-Leu-Leu-Leu-aldehyde), with 1480 nM (active); and `CCS(=O)(=O)c1cccc(-c2cc(C(=O)NC3CCN(C)CC3)c(C)c3[nH]c4ncc(C)cc4c23)c1`, with 6620 nM (active).
With `COc1ccc2c(Oc3ccc(NC(=O)c4c(C)n(CC(C)(C)O)n(-c5ccccc5)c4=O)cc3F)ccnc2c1`, the “viability” value is 82.7% (inactive).
On to `CN1CCN(Cc2ccc(NC(=O)Nc3ccc(Oc4cc(NC(=O)C5CC5)ncn4)cc3)cc2C(F)(F)F)CC1`, for which the Potency is 372 nM (active).
Same read-out and setting: then `Cc1cc(Nc2ncc(Cl)c(Nc3ccccc3S(=O)(=O)C(C)C)n2)c(OC(C)C)cc1C1CCNCC1`, with 13200 nM (active).
As to `CC(C)Oc1cc(Nc2nc(N[C@@H](C)c3ccc(F)cn3)ncc2Cl)[nH]n1`, the “viability” value is 83.6% (inactive).
In the case of `Cc1ccn(-c2ccc(-c3ncco3)cc2)c(=O)c1-c1ccc2nc(N)ncc2c1`, the “viability” value was 84.9% (inactive).
For the molecule `CC#C[C@]1(O)CC[C@H]2[C@@H]3CCC4=CC(=O)CCC4=C3[C@@H](c3ccc(N(C)C)cc3)C[C@@]21C`, the Potency is 8330 nM (active).
Regarding `Oc1ccc2ccccc2c1SSc1c(O)ccc2ccccc12`, the “viability” value is 92.8% (inactive).
Still for that read-out and setting: under `N[C@@H](Cc1cc(I)c(Oc2cc(I)c(O)c(I)c2)c(I)c1)C(=O)O` stands 94.5% (inactive).
Turning to `Cc1ccccc1-n1c(Cn2nc(-c3cccc(O)c3)c3c(N)ncnc32)nc2cccc(C)c2c1=O`, the Potency was 1660 nM (active).
As for `Cc1nc(-c2ccc(OCC(C)C)c(C#N)c2)sc1C(=O)O`, the “viability” value was 113% (inactive).
Consider `C=CC(=O)N1CCc2ccc(-n3c(=O)ccc4cnc5ccc(-c6cnn(C)c6)cc5c43)cc21`, for which the Potency is 3720 nM (active).
Same read-out and setting: then `Cc1cc(O)c2c(c1)C(=O)c1cccc(O)c1C2=O`, with 20900 nM (active).
On to `Cc1onc(-c2ccccc2Cl)c1C(=O)N[C@@H]1C(=O)N2[C@@H]1SC(C)(C)[C@@H]2C(=O)O`, for which the “viability” value was 87.6% (inactive).
Same read-out and setting: under `CCC(=O)N[C@H]1CC[C@H](C(=O)N(C)c2ccc(-c3nc4ccccc4o3)cc2)C1` stands 78.8% (inactive).
For `Cc1cnc(Nc2ccc(OCCN3CCCC3)cc2)nc1Nc1cccc(S(=O)(=O)NC(C)(C)C)c1`, the “viability” value is 72.8% (inactive).
The same measure, in the same setting: then `O=C(O)c1cc(=O)c2c(OCC(O)COc3cccc4oc(C(=O)O)cc(=O)c34)cccc2o1`, with 96.5% (inactive).
`Nc1ccccc1NC(=O)c1ccc(CNC(=O)OCc2cccnc2)cc1`: the Potency was 1320 nM (active).
As for `c1ccc2c(Oc3nc(Nc4ccc(N5CCOCC5)cc4)c4ncn(C5CCCCC5)c4n3)cccc2c1`, the “viability” value is 108% (inactive).
For the molecule `Cc1cnc(Nc2ccc(CN3CCOCC3)cc2)nc1Nc1cccc(S(=O)(=O)NC(C)(C)C)c1`, the Potency was 4690 nM (active).
As to `Cc1cnc(C(=O)O)c[n+]1[O-]`, the “viability” value is 103% (inactive).
`N=c1ccn2c(n1)O[C@H]1[C@@H](O)[C@@H](CO)O[C@H]12`: the Potency is 1480 nM (active).
Still for that read-out and setting: under `C#Cc1cccc(Nc2ncnc3cc(OC)c(OCCCCCCC(=O)NO)cc23)c1` stands 372 nM (active).
Same read-out and setting: then `Cc1cc(CN2CCN(c3c(Br)cnc4nc(-c5ccc(N6CCN(C)CC6)cc5)[nH]c34)CC2)no1`, with 16600 nM (active).
Take `Cc1noc(NS(=O)(=O)c2ccc(N)cc2)c1C`: the “viability” value is 99.6% (inactive).
Same read-out and setting: then `CCOC(=O)c1ccc(C#Cc2ccc3c(c2)C(C)(C)CCS3)nc1`, with 71.1% (inactive).
Still for that read-out and setting: then `NNC(=O)c1ccncc1`, with 100% (inactive).

The nature of the next test: Quantitative highthroughput screen to assess conditional lethalithy of P12 Ichikawa cells grown in Human Plasma-Like Medium with dialyzed fetal bovine serum (HPLM+ds) (AID 1963879). The note with it: ATP luminescence, 48 h; Potency: viability; series mostly up to 45.8 µM; viability: at the top concentration. Put shortly:
as §1
`N#Cc1c(N(CC(=O)O)CC(=O)O)sc(C(=O)O)c1CC(=O)O`: the Potency was 16600 nM (active).
On to `CNC1CCC(N(Cc2cccc(-c3ccncc3)c2)C(=O)c2sc3ccccc3c2Cl)CC1` (stereo not drawn), for which the Potency was 1180 nM (active).
Consider `CN(C)S(=O)(=O)c1ccc2c(c1)C(=Cc1cc3c([nH]1)CCCC3)C(=O)N2`, for which the “viability” value was 103% (inactive).
On the same count and under the same terms, then `O=C1N(c2ccccc2)c2ccccc2C1(Cc1ccncc1)Cc1ccncc1`, with 99.1% (inactive).
`CCCCCCCCCCCCCC(=O)N[C@H](CO)[C@H](O)c1ccc([N+](=O)[O-])cc1`: the Potency is 3720 nM (active).
Same read-out and setting: under `CN1CCN(CCCN2c3ccccc3Sc3ccc(C(F)(F)F)cc32)CC1` stands 13200 nM (active); under `O=C(Nc1cccc(Cl)c1)Nc1ncc(CCNc2ncnc3ccsc23)s1`, 372 nM (active); under `CC(C)c1cnn2c(NCc3ccccc3)cc(N[C@@H](CO)[C@H](O)CO)nc12`, 1320 nM (active).
Still for that read-out and setting: then `CC(C)C[C@@H](C=O)NC(=O)[C@H](CC(C)C)NC(=O)[C@H](CC(C)C)NC(=O)OCc1ccccc1` (Cbz-Leu-Leu-Leu-aldehyde), with 2960 nM (active).
On the same count and under the same terms, under `CCS(=O)(=O)c1cccc(-c2cc(C(=O)NC3CCN(C)CC3)c(C)c3[nH]c4ncc(C)cc4c23)c1` stands 264 nM (active).
With `COc1ccc2c(Oc3ccc(NC(=O)c4c(C)n(CC(C)(C)O)n(-c5ccccc5)c4=O)cc3F)ccnc2c1`, the “viability” value was 93.6% (inactive).
With `CN1CCN(Cc2ccc(NC(=O)Nc3ccc(Oc4cc(NC(=O)C5CC5)ncn4)cc3)cc2C(F)(F)F)CC1`, the Potency is 526 nM (active).
In the case of `CC(C)Oc1cc(Nc2nc(N[C@@H](C)c3ccc(F)cn3)ncc2Cl)[nH]n1`, the Potency is 833 nM (active).
`Cc1ccn(-c2ccc(-c3ncco3)cc2)c(=O)c1-c1ccc2nc(N)ncc2c1`: the “viability” value is 83.4% (inactive).
`CC#C[C@]1(O)CC[C@H]2[C@@H]3CCC4=CC(=O)CCC4=C3[C@@H](c3ccc(N(C)C)cc3)C[C@@]21C`: the Potency was 9350 nM (active).
`Oc1ccc2ccccc2c1SSc1c(O)ccc2ccccc12`: the “viability” value is 91.2% (inactive).
As for `Cc1ccccc1-n1c(Cn2nc(-c3cccc(O)c3)c3c(N)ncnc32)nc2cccc(C)c2c1=O`, the Potency was 2960 nM (active).
For the molecule `Cc1cc(O)c2c(c1)C(=O)c1cccc(O)c1C2=O`, the Potency was 18700 nM (active).
Take `CCC(=O)N[C@H]1CC[C@H](C(=O)N(C)c2ccc(-c3nc4ccccc4o3)cc2)C1`: the “viability” value is 80.5% (inactive).
As to `Nc1ccccc1NC(=O)c1ccc(CNC(=O)OCc2cccnc2)cc1`, the Potency was 2350 nM (active).
Regarding `c1ccc2c(Oc3nc(Nc4ccc(N5CCOCC5)cc4)c4ncn(C5CCCCC5)c4n3)cccc2c1`, the “viability” value is 101% (inactive).
For the molecule `Cc1cc(CN2CCN(c3c(Br)cnc4nc(-c5ccc(N6CCN(C)CC6)cc5)[nH]c34)CC2)no1`, the Potency is 1050 nM (active).
Same read-out and setting: under `NNC(=O)c1ccncc1` stands 16600 nM (active).
